Screening results (PubChem)
A selection: hits, their analogues and other compounds. The true share with any hit is near 2.4%.
ASK1 inh = human ASK1 kinase inhibition, primary screen. Q99683. AlphaScreen MKK6 phosphorylation by ASK1, luminescence. inhibition, % at 7.44 µM. 22,000 compounds, 0.99% hits; in the data active means inhibition above about 35%;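 further: 0% = median of compound wells and 100% = no enzyme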
ULK1 inh = human ULK1 kinase inhibition, primary screen | inhibition, % at 5.96 µM | O75385 | 30,000 compounds, 1.9% hits | AlphaScreen Atg13 phosphorylation by ULK1, luminescence; in the data active means inhibition above about 43%;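 further: 0% = median of compound wells and 100% = no enzyme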
* = called active by the depositor; . = no result given.

SMILES	ASK1 inh	ULK1 inh
CN1CCN(C(=O)c2ccc(-c3nc(C(N)=O)cs3)cc2)CC1	-14	5
c1cncc(CNc2nc(NCc3ccc4c(c3)OCO4)nc3c2ncn3-c2ccsc2)c1	-19	10
c1ccc(OCCNc2nc(Nc3cccnc3)nc3nc[nH]c23)cc1	14	48*
c1ccc(CN2CCC(Nc3nc(N4CCOCC4)nc4nc[nH]c34)CC2)cc1	1	-18
CCN1CCN(c2cc(C#N)cc(-c3ccnc(Nc4ccc(N5CCOCC5)cc4)n3)c2)CC1	-32	53*
Cc1nc(C)n(-c2ccc(Nc3nc(-c4cnn(C)c4)cc(N4CCOCC4)n3)cc2)n1	5	1
Cc1cncc2cccc(NC3CCN(C(=O)C(O)c4ccc(F)cc4F)CC3)c12 (centres undefined)	-19	-1
N#Cc1cc(-c2ccnc(Nc3ccc(N4CCOCC4)cc3)n2)cc(N2CCN(C3CC3)CC2)c1	-6	8
Cc1cnc(Nc2ccc(-n3ccnc3)cc2)nc1NCCOc1ccccc1	11	34
COc1cc(Nc2cc(C)nc(Nc3ccc(-n4ccnc4)cc3)n2)cc(OC)c1OC	8	-12
CN(C)c1cccc(Nc2nc(NCCO)c3ncn(Cc4ccc(C(F)(F)F)cc4)c3n2)c1	7	54*
Cn1cc(-c2ccc3cnc(Nc4ccc(-n5cnc(N6CCOCC6)n5)cc4)nc3c2Cl)cn1	-18	47*
FC(F)(F)c1ccc(Cn2cnc3c(NCCOc4ccccc4)nc(NCc4cccnc4)nc32)cc1	13	8
O=C(Nc1ccc(N2CCOCC2)cc1)c1cnc(N2CCOCC2)s1	4	45*
O=C(NC1CC1)c1cccc(Nc2cnccn2)c1	-2	-4
CNC(=O)c1ccccc1Nc1cc(Nc2ccc(N3CCOCC3)cc2C)ncc1C(F)(F)F	-18	92*
Cc1noc(C)c1-c1nc(Nc2ccccc2)c2ncn(C3CCCCC3)c2n1	-6	8
O=C(Cc1ccc([N+](=O)[O-])cc1)N/N=C/c1ccccc1OS(=O)(=O)c1ccccc1	.	-8
c1ccc(Nc2nc(NC3CC3)c3[nH]cnc3n2)nc1	-10	-9
N[C@H]1CCC[C@H](C(=O)Nc2ccc3cnccc3c2)C1	-2	75*
CC(=O)Nc1ccccc1	.	58*
O=C(Cc1ccc(F)cc1)Nc1cc(Nc2ccccc2CO)c(C(F)(F)F)cn1	13	18
CN1CCN(C(=O)c2ccc(-c3cc(C(=O)NCc4cccc(C(F)(F)F)c4)ccn3)cc2)CC1	-2	2
NS(=O)(=O)c1ccc(Nc2nccc(-c3ccc(NS(=O)(=O)CC(F)(F)F)cc3)n2)cc1	-13	36
CNS(=O)(=O)c1ccccc1Nc1cc(Nc2cc(-c3cncnc3)nc(C)n2)ncc1C(F)(F)F	14	73*
SMILES	ASK1 inh	ULK1 inh
COc1ccc(-c2nc(Nc3ccc(NC(C)=O)cc3)c3ncn(C(C)C)c3n2)cn1	10	50*
O=C(Nc1ccc2[nH]ncc2c1)C1CCN(C(=O)C(O)c2ccc(C(F)(F)F)cc2)C1 (centres undefined)	-14	-11
Nc1ccc(O)c(N)c1	.	40
CC(=O)c1cccc(-c2nc(N)c3ncn(-c4ccsc4)c3n2)c1	-1	0
Cn1cc(-c2nc(Nc3ccc(-n4cnc(N5CCOCC5)n4)cc3)ncc2Br)cn1	-57	61*
Cc1ccc(-c2cncc(-c3cc(NCCCn4ccnc4)nc(C)n3)c2)cc1	.	6
COc1cccc(CN(CCN(C)C)C(=O)c2cnc3cc(-c4ccncc4)ccn23)c1	13	-23
COc1ccc2c(c1)CC(c1nc(N(C)CCCO)c3ccc(-c4cn[nH]c4)cc3n1)CO2 (centres undefined)	19	-22
O=C(NC1CC1)c1ccc(-c2ccc(C(=O)NCc3nc4ccccc4[nH]3)s2)cc1	12	-19
c1ccc(Nc2nc(NCCOc3ccccc3)c3[nH]cnc3n2)cc1	7	28
CNC(=O)c1ccncc1Nc1cc(Nc2ccc3c(c2)CC(=O)N3)ncc1C(F)(F)F	11	56*
Cc1cccc(OCc2nc3ccc(-c4ccnc(N)n4)cc3[nH]2)c1	8	68*
COc1cc(Nc2cc(Nc3cnccn3)ncn2)cc(OC)c1OC	11	8
c1cnc2ccc(Nc3nc(NC4CC4)c4[nH]cnc4n3)cc2c1	-39	64*
O=C(Nc1ccc(N2CCOCC2)cc1)c1cccc(Nc2ccc(N3CCOCC3)cc2)n1	-1	48*
Cn1c(Nc2nc(NC3CC3)c3ncn(-c4ccccc4)c3n2)nc2ccccc21	2	5
c1ccc(CNc2cc(N3CCOCC3)ncn2)cc1	2	-5
COc1cc(Nc2nc(Nc3ccc(-n4ccnc4)cc3)ncc2C)cc(OC)c1OC	12	60*
Cc1ncn(-c2ccc(Nc3ncc4cccc(-c5cnn(C(C)C)c5)c4n3)cc2)n1	-10	66*
